{"source": "the supplement of paper PMC6805474", "note": "Values without a mark were called inactive.", "data": [{"test_system": "Schistosoma mansoni schistosomula (Liberian)", "assay": "drug effect (1 - score/DMSO control score) (fraction); higher = more antischistosomal effect, active = 0.5 or more; extreme values may be limits of the assay", "conditions": "72 h; 10 µM", "summary_of_the_method": "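A plate was valid only if its 0.1% DMSO wells averaged a score of at least 2. Those wells ran beside duplicate wells in which 50 Liberian-strain Schistosoma mansoni schistosomula each, transformed mechanically from cercariae and pre-incubated at least 12 h, met 10 µM compound in Medium 199 with 5% FCS at 37 °C, 5% CO2. Scoring was visual at 10× at 24, 48 and 72 h, from 3 (normal) to 0 (dead) in quarter-point steps. Drug effect was derived from the mean test-well score against the mean DMSO-well score, with negatives set to zero.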", "values": [{"smiles": "O=C(Nc1ccc(F)c(-c2nc3cc(-c4ccccc4)cnc3[nH]2)c1)N1CCCC1", "drug effect": "0.875 (active)"}, {"smiles": "O=C(C(Cc1c[nH]c2ccccc12)NS(=O)(=O)c1ccc(Cl)cc1)N1CCCCC1", "note": "(centres undefined)", "drug effect": 0.111}, {"smiles": "N=C(N)c1ccc(-c2cc(-c3ccccc3)on2)cc1", "drug effect": 0.455}, {"smiles": "Nc1ncc(-c2cn[nH]c2)cc1-c1nc2cc(Cl)cnc2[nH]1", "drug effect": 0.0556}, {"smiles": "NC(=O)c1cc(-c2ccsc2)ccc1OCCOc1ccccc1", "drug effect": "< 0"}, {"smiles": "CC(C)(C)n1nc(Cc2cccc3ccccc23)c2c(N)ncnc21", "drug effect": "0.625 (active)"}, {"smiles": "O=C([C@@H](c1ccc(Cl)cc1)c1cccnc1)N1CCN(c2ccc(C(F)(F)F)cc2)CC1", "drug effect": "0.75 (active)"}, {"smiles": "CCc1ccc([C@@H]2C[C@H](C(F)(F)F)n3ncc(C(=O)NCc4ccc(OC)cc4)c3N2)cc1", "drug effect": 0.0556}, {"smiles": "COc1ccc2nccc(NC(=O)C3CCN(CCc4ccc(Cl)cc4)CC3)c2n1", "drug effect": 0.111}, {"smiles": "c1ccc(-c2cc(N3CCCCC3)c3ccccc3n2)nc1", "drug effect": 0.389}, {"smiles": "O[C@@H](c1cc(C(F)(F)F)nc2c(C(F)(F)F)cccc12)[C@H]1CCCCN1", "drug effect": "1 (active)"}, {"smiles": "NS(=O)(=O)c1cccc(-c2ccc3ncc(N4CCOCC4)nc3c2)c1", "drug effect": 0.455}, {"smiles": "Nc1ncnc2c1c(-c1cnc3ccccc3c1)nn2CC1CCNCC1", "drug effect": "0.5 (active)"}, {"smiles": "CO[C@H]1/C=C/O[C@@]2(C)Oc3c(C)c(O)c4c(O)c(/c(=C/NN5CCN(C)CC5)c(O)c4c3C2=O)=N\\C(=O)/C(C)=C\\C=C/[C@H](C)[C@H](O)[C@@H](C)[C@@H](O)[C@@H](C)[C@H](OC(C)=O)[C@@H]1C", "drug effect": 0.105}, {"smiles": "COc1ccc(-c2cnc3ccc(NCc4ccc(S(N)(=O)=O)cc4)nn23)cn1", "drug effect": 0.312}, {"smiles": "c1coc(CNc2nc(N3CCCCC3)nc3ccccc23)c1", "drug effect": "1 (active)"}, {"smiles": "CCOC(=O)NC(=O)c1ccsc1NC(=O)c1nc2ccccc2s1", "drug effect": 0.182}, {"smiles": "COc1ccc(Cn2cnc3c(-c4ccco4)nc(Cl)nc32)cc1", "drug effect": 0.125}, {"smiles": "Cc1ccc(NC(=O)CC2COc3ccccc3O2)cc1Cl", "note": "(centres undefined)", "drug effect": 0.4}, {"smiles": "O=C(NCCc1ccccc1)c1cc(-c2cccnc2)cnc1NCC1CC1", "drug effect": "0.576 (active)"}, {"smiles": "CCN(CC)S(=O)(=O)c1ccc(Cl)c(C(=O)Nc2ccc3nc(C)sc3c2)c1", "drug effect": 0.111}, {"smiles": "CCN(CC)C(=O)N1CCN(C)CC1", "drug effect": 0.375}, {"smiles": "CC(C)n1ncc2c(C(=O)NCC(c3cccs3)N3CCOCC3)cc(-c3ccccc3)nc21", "note": "(centres undefined)", "drug effect": 0.4}, {"smiles": "Cc1nn(C)cc1C(C)Nc1nncc(-c2ccc(C(F)(F)F)cc2)n1", "note": "(centres undefined)", "drug effect": 0.105}, {"smiles": "c1ccc(Oc2ccc(-c3cc(N4CCOCC4)[nH]n3)cc2)cc1", "drug effect": 0.152}, {"smiles": "Cc1cccnc1NC(=O)c1cccc(OCc2c(C)noc2C)c1", "drug effect": 0.127}, {"smiles": "Cc1cc(OCC(=O)NCc2ccccc2)c2cc(Br)ccc2n1", "drug effect": 0.0625}, {"smiles": "O=C(Nc1nc(-c2ccccn2)cs1)C1CC1c1ccccc1F", "note": "(centres undefined)", "drug effect": 0.127}, {"smiles": "CNC(=O)c1cc(S(=O)(=O)N2CCN(c3ccccn3)CC2)cs1", "drug effect": 0.111}, {"smiles": "O=C(CN1CCOCC1)Nc1ccc2ncnc(Nc3ccc(OCc4cccc(F)c4)c(Cl)c3)c2c1", "drug effect": 0.222}, {"smiles": "COc1ccccc1C(C)NCC(=O)Nc1cc(C(F)(F)F)ccc1Cl", "note": "(centres undefined)", "drug effect": 0.278}, {"smiles": "Nc1ccc(C(=O)Nc2ccc(-c3nc4ccccc4o3)cc2)cc1", "drug effect": 0.211}, {"smiles": "CC1CCCN(C(=O)C(C)Nc2cc(Cl)ccc2N2CCOCC2)C1", "note": "(centres undefined)", "drug effect": 0.375}, {"smiles": "CC(C)(C(=O)Nc1ccc(F)cc1)n1cc(-c2ccccc2F)cn1", "drug effect": "< 0"}, {"smiles": "COc1ccc(C2CC(c3cccs3)=NN2C(=O)c2ccco2)cc1OC", "note": "(centres undefined)", "drug effect": 0.167}, {"smiles": "CO[C@@H](C(=O)N1Cc2[nH]nc(NC(=O)c3ccc(N4CCN(C)CC4)cc3)c2C1)c1ccccc1", "drug effect": 0.278}, {"smiles": "CNc1snc(C)c1C(=O)NCCOc1ccc(OC)cc1", "drug effect": 0.127}, {"smiles": "COc1ccc(-c2cnc3ccc(N4CCCC4)nn23)cc1OC", "drug effect": "1 (active)"}, {"smiles": "Cc1ccc2nc(C)c(-c3ccn(Cc4ccccc4)n3)n2c1", "drug effect": 0.111}]}]}
